Here are results for five compounds from PubChem BioAssay (NCATS).

Assay [1] has as its target Lysosomal acid glucosylceramidase (Homo sapiens) (UniProt P04062). The assay can be described thus: Glucocerebrosidase-p2 (AID 348; in the data active = potency below about 10 µM; also: potency is read from the fitted curve at half-maximal effect). Conditions: purified GBA, blue fluorogenic substrate, 40 min. In a few lines: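 Normal human glucocerebrosidase (0.2 nM) with blue fluorogenic substrate (80 uM final) in citrate/phosphate pH 5.9 with 10mM sodium taurocholate, 0.01% tween-20; 40 min RT, NaOH/glycine stop; fluorescence Ex 365/Em 440; AC50 from a titration from 0.6 nM upwards.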

Assay [2] is described as follows: AP1 Signaling Pathway (AID 357; active = well fitted curve in either direction with a large enough effect, not every such curve was filed as active;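 also: ME-180 reporter cells stimulated with EGF at its EC50 level; % is scaled to controls: 0 for no effect and ±100 for the full control effect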). The following applies: ME-180 AP-1-bla reporter, EGF-induced, beta-lactamase ratio, 5 h; at 7.69 µM (top of the series) unless noted. Summed up: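 AP-1-bla ME-180 cells, Opti-MEM + 0.5% dialyzed FBS, plated overnight 37 °C. Cpd titration + EC50 EGF, 5 h 37 °C. CCF4 2.5 h RT; ex 405, em 460/530 ratio → %activity, AC50.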
Assay [3] addresses Cytochrome P450 1A2 (Homo sapiens) (UniProt P05177). Put plainly: p450-cyp1a2 (AID 410; calls by dose curve; also: potency is read from the fitted curve at half-maximal effect). The following applies: recombinant CYP1A2, luciferin-ME demethylation, luminescence; series mostly up to 57 µM. In a few lines: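 Read-out is luminescence from luciferin produced by CYP1A2 demethylation of Luciferin-ME (100uM, at Km). Detection reagent stopped the 60 min NADPH-dependent reaction; signals were normalized to 57 uM furafylline.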

Assay [4] is described as follows: NFAT Signaling Pathway (AID 444; active = well fitted curve in either direction with a large enough effect, not every such curve was filed as active;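 also: carbachol stimulus at about its EC50 of 1 µM final; % is scaled to controls: 0 for no effect and ±100 for the full control effect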). The following applies: Jurkat NFAT-bla M1, carbachol, beta-lactamase ratio, 5 h; at 7.69 µM (top of the series) unless noted. Summed up:
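Read-out: CCF4 FRET ratio (460 nm/530 nm) after 1 h RT dye loading, used for %activity and AC50 from titration series. Cells: Jurkat NFAT-β-lactamase/M1 line, treated with compound plus 1 uM carbachol for 5 h, 37 °C.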

The nature of assay [5]: Stat Signaling Pathway (AID 446; active = well fitted curve in either direction with a large enough effect, not every such curve was filed as active;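 also: ME-180 cervical cancer cells given 40 pM IL-6 alongside compound; SIE-controlled beta-lactamase reporter measured as 460/530 nm FRET emission ratio; % is scaled to controls: 0 for no effect and ±100 for the full control effect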). Conditions: ME-180 (cervical carcinoma) SIE beta-lactamase reporter, IL-6 stimulated, 5 h; at 7.69 µM (top of the series) unless noted. In a few lines:
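Normalization used AC90 stimulation (300 pM IL-6) and AC90 inhibition (125 nM pan-JAK inhibitor at 40 pM IL-6). The underlying signal is SIE-driven beta-lactamase in ME-180 cells after 5 h IL-6 exposure with compound.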

Assay [6] concerns the target Glucocorticoid receptor (Homo sapiens) (UniProt P04150). The assay can be described thus: GR-GFP Redistribution (AID 450;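 active = compounds whose dose series gives a full or clear partial fitted curve of increased nuclear translocation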; also: potency is read from the fitted curve at half-maximal effect). Conditions: U2OS GR-GFP nuclear translocation, laser cytometry, 2 h.
For assay [7] the target is unchanged. The assay can be described thus: GR-EFC Redistribution (AID 451; calls by dose curve; also: potency is read from the fitted curve at half-maximal effect). The following applies: CHO-K1 GR-EFC translocation, beta-gal luminescence, 2 h. In a few lines: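 Translocation of GR-ED fusion to nuclear EA restores b-gal, read by luminescence after 1 h room-temperature detection. Engineered CHO-K1 biosensor cells, 1,000/well, exposed 2 h at 37 C to titrations up to 46 uM final.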

Assay [8] addresses Mitogen-activated protein kinase 10 (Mus musculus) (UniProt Q61831). The assay can be described thus: JNK3 AlphaScreen Assay (AID 530; active = well fitted curve in either direction with a large enough effect, not every such curve was filed as active;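 also: kinase came from lysate of stimulated human HepG2 cells; signal reports phosphorylation of biotinylated GST-cJun 1-79 at Ser73 with 10 µM ATP; % is scaled to controls: 0 for no effect and ±100 for the full control effect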). Conditions: JNK3 lysate, c-Jun phosphorylation; series mostly up to 57.1 µM. Summed up: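 Kinase buffer: 20 mM Tris-HCl pH 7.6, 10 mM MgCl2, 1 mM DTT, 0.1 mM Na3VO4, 0.01% Tween-20; ATP 10 uM. Substrate biotin-GST-cJun(1-79), enzyme from activated HepG2 lysates. Detection by Ser73 phospho-antibody AlphaScreen.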

Assay [9] deals with 3',5'-cyclic-AMP phosphodiesterase 4B (Homo sapiens) (UniProt Q07343). The assay can be described thus: qHTS Assay for Inhibitors of PDE-IV (AID 607; active = well fitted activation curve with a large enough effect in the main read-out, with a control signal flat, not every such curve was filed as active; also: % of control where 0% means no effect). Conditions: HEK293 ACTOne CNG channel cells, membrane potential fluorescence; series mostly up to 22.9 µM. In a few lines:
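HEK293 ACTOne cells with CNG channel (1000/well), endogenous PDE4; membrane potential dye, compounds up to 22.9 uM final. Fluorescence Ex 535/Em 590; RO 20-1724 (100 uM final) as reference.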

For assay [10], the target named is Cytochrome P450 3A4 (Homo sapiens) (UniProt P08684). Put plainly: qHTS Assay for Activators of Cytochrome P450 3A4 (AID 885). Also: nearly all actives have a fitted effect of over 65% in size. Also: potency is read from the fitted curve at half-maximal effect. The following applies: recombinant CYP3A4, Luciferin-PPXE luminescence, 60 min; series mostly up to 57.1 µM. In a few lines:
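Human CYP3A4 dealkylates Luciferin-PPXE to luciferin, which luciferase detection converts to light. Substrate was at its KM (25uM), buffer 200mM KPO4, reaction 60 min at RT.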

Assay [11] in a line: qHTS Assay for Lipid Storage Modulators (AID 1519; calls by dose curve). The following applies: Drosophila S3 cells, BODIPY lipid droplet/cell ratio, laser cytometry, cells loaded with oleic acid; for activity change, negative = inhibition: at 57.5 µM (top of the series). Summed up:
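Cells seeded at 5,000 per well were treated with compounds over a concentration series and loaded with oleic acid (400 uM, as added). Lipid droplet fluorescence (488 nm excitation, 500-530 nm channel) was read by laser-scanning cytometry and normalized to 20 uM Triacsin C.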

Assay [12] addresses Dual specificity protein kinase CLK4 (Homo sapiens) (UniProt Q9HAZ1). The assay can be described thus: qHTS Assay for Inhibitors of CDC-like Kinase 4 (Kinase-Glo Assay) (AID 1770). Also: nearly all actives have a fitted effect of over 65% in size. Also: potency is read from the fitted curve at half-maximal effect. The following applies: recombinant Clk4, Kinase-Glo ATP depletion luminescence; series mostly up to 66.7 µM. Summed up: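 Readout: Kinase-Glo luminescence from ATP left after a 4.5 h room-temperature reaction of 25 nM Clk4 with 100 uM RS peptide and 1 uM ATP (final). Buffer: 25 mM Tris pH 7.5, 10 mM MgCl2.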

For assay [13] the target is unchanged. Put plainly: qHTS Assay for Inhibitors of CDC-like Kinase 4 (ADP-Glo Assay) (AID 1771). Also: nearly all actives have a fitted effect of over 70% in size. Also: potency is read from the fitted curve at half-maximal effect. Conditions: recombinant CLK4, ADP-Glo luminescence; series mostly up to 80 µM. Summed up: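 In this ADP-Glo format, 1 uM ATP and 100 uM RS peptide served as substrates for 25 nM Clk4 in Mg2+/EGTA/DTT/Triton buffer; reactions ran 1 hr at room temperature before luminescent ADP quantification.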

Assay [14] shares this target. The assay can be described thus: qHTS Assay for Inhibitors of CDC-like Kinase 4 (ADP-FP Assay) (AID 1795).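 Also: recombinant human CLK4 phosphorylating RS repeat peptide at 1 µM ATP; % is scaled to controls: 0 for no effect and ±100 for the full control effect; nearly all actives have a fitted effect of over 60% in size.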 The following applies: Transcreener ADP fluorescence polarization; series mostly up to 50 µM. In a few lines:
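FP readout: Orange Transcreener ADP2 tracer (4 nM) plus ADP antibody, read after 30 min at room temperature. Kinase step: 6.25 nM Clk4, 100 uM RS peptide, 1 uM ATP, pH 7.5, 1 h.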

Assay [15] addresses Ubiquitin carboxyl-terminal hydrolase 1 (Homo sapiens) (UniProt O94782). The assay can be described thus: Inhibitors of USP1/UAF1: Pilot qHTS (AID 504865).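 Also: rhodamine fluorescence freed from ubiquitin-rhodamine substrate followed over time; top concentration of the series differs between compounds; % is scaled to controls: 0 for no effect and ±100 for the full control effect; nearly all actives have a fitted effect of over 35% in size.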 The following applies: purified USP1/UAF1, Ub-rhodamine cleavage fluorescence; series mostly up to 54.9 µM. Summed up:
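1nM USP1/UAF1 + cpd, 15 min RT; start w/ Ub-Rho 150nM final; kinetic FL 480/540 nm, 6 reads q60 s. Buffer 50mM HEPES pH 7.8, 0.5mM EDTA, 1mM TCEP, 0.01% Tween-20, 0.1 mg/ml BSA.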

Assay [16] is described as follows: Primary qHTS for small molecule stabilizers of the endoplasmic reticulum resident proteome: Secreted ER Calcium Modulated Protein (SERCaMP) assay (AID 1508630). Also: % is scaled to controls: 0 for no effect and ±100 for the full control effect. The following applies: SH-SY5Y GLuc-SERCaMP (Gaussia luciferase released on ER calcium loss) secretion, thapsigargin, luminescence; series mostly up to 38.4 µM. In a few lines: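 The SH-SY5Y reporter protocol was run at 3 concentrations up to 38.3 uM (primary) or 11 concentrations (follow-up): 16 h compound, 100 nM thapsigargin for 4 h, then extracellular luciferase luminescence.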

For assay [17], the target named is Cytochrome P450 3A4 (Homo sapiens) (UniProt P08684). Put plainly: qHTS Assay for Inhibitors and Substrates of Cytochrome P450 3A4 (AID 884). Also: nearly all actives have a fitted effect of over 50% in size. Also: potency is read from the fitted curve at half-maximal effect. The following applies: recombinant CYP3A4, Luciferin-PPXE luminescence; series mostly up to 57.1 µM. In a few lines: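 Luminescent readout of luciferin produced by CYP3A4 (20 nM) dealkylation of Luciferin-PPXE, 25 uM (its KM). NADPH-driven reaction ran 60 min at RT after 10 min compound preincubation; data scaled to 57 uM ketoconazole as 100% inhibition.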

Where [18] appears, read: measured here: cell count channel max response.
The mark [19] stands for this setting: measured here: lipid channel max response.

Records with an inconclusive call do not appear. Activity calls are given as the source filed them. Unless noted, calls follow the shape of the dose curve; as a rule, active = well fitted curve in the direction sought with a large enough effect; inconclusive = small, poorly fitted or top-dose-only effect, or another doubt; inactive = no such curve, though single readings can be large; an effect the other way counts as inactive or inconclusive. Bounds are passed on as bounds.

Glucocorticoid receptor (Homo sapiens), sequence (P04150 whole entry, looked up, the tested form may be a part): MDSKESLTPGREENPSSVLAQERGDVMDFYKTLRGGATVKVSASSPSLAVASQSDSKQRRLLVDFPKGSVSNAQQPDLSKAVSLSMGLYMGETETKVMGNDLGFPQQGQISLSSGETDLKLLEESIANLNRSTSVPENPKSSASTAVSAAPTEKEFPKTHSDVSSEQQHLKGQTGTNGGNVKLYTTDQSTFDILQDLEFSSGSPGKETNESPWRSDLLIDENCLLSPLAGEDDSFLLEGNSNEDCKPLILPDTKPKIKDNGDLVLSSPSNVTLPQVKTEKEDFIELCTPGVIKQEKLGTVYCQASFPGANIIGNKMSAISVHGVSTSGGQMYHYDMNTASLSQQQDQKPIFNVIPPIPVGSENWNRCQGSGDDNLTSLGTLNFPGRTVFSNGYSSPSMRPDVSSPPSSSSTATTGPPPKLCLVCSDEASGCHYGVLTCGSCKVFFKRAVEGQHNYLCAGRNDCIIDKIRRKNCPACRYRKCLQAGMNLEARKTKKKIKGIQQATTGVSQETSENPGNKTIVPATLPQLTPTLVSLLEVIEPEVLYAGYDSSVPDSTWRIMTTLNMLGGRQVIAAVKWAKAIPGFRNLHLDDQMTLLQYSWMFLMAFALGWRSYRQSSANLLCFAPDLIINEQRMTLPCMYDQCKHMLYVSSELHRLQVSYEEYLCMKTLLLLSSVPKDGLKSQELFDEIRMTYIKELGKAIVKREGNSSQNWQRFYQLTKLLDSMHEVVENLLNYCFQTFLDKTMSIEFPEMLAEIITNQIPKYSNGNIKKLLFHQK
Lysosomal acid glucosylceramidase (Homo sapiens), sequence (P04062 whole entry, looked up): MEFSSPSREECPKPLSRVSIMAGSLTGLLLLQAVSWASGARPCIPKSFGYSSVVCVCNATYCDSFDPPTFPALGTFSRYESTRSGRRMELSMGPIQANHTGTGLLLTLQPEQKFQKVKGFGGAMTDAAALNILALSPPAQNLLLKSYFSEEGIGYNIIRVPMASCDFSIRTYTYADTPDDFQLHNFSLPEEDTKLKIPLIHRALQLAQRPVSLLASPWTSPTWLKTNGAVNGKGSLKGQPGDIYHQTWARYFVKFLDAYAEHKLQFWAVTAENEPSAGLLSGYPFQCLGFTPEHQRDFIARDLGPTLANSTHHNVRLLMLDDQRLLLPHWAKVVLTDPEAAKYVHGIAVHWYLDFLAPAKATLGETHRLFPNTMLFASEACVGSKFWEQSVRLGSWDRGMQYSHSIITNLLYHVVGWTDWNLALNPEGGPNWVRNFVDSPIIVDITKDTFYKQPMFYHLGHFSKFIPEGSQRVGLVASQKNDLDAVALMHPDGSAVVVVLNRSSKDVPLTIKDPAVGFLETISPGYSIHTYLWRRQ
Cytochrome P450 3A4 (Homo sapiens), sequence (P08684 whole entry, looked up): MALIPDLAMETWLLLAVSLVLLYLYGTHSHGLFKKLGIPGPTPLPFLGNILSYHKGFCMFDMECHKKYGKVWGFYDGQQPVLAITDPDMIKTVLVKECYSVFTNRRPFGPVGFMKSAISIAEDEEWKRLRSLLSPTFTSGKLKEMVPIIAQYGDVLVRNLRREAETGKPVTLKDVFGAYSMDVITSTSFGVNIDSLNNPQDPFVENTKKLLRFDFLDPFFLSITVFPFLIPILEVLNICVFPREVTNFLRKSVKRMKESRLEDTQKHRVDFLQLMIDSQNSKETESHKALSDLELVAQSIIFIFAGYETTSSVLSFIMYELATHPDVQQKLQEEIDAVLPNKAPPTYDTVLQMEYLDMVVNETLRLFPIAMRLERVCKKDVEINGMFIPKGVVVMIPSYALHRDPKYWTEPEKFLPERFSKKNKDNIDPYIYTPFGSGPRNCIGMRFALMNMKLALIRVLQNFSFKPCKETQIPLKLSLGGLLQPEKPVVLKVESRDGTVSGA
Dual specificity protein kinase CLK4 (Homo sapiens), sequence (Q9HAZ1 whole entry, looked up): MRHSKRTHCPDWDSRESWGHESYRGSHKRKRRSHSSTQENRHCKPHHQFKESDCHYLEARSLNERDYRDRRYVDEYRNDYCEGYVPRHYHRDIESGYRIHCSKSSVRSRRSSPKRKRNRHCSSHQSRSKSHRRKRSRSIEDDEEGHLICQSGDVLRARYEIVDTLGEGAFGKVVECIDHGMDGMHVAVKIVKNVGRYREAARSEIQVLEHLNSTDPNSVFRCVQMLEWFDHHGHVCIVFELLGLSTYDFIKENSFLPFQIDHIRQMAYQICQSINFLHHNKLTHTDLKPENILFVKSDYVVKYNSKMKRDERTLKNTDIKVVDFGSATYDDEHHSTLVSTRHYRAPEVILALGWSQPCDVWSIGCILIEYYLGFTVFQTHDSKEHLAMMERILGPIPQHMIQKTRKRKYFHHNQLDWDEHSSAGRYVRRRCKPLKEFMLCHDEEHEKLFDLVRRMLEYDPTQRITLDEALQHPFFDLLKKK
3',5'-cyclic-AMP phosphodiesterase 4B (Homo sapiens), sequence (Q07343 whole entry, looked up): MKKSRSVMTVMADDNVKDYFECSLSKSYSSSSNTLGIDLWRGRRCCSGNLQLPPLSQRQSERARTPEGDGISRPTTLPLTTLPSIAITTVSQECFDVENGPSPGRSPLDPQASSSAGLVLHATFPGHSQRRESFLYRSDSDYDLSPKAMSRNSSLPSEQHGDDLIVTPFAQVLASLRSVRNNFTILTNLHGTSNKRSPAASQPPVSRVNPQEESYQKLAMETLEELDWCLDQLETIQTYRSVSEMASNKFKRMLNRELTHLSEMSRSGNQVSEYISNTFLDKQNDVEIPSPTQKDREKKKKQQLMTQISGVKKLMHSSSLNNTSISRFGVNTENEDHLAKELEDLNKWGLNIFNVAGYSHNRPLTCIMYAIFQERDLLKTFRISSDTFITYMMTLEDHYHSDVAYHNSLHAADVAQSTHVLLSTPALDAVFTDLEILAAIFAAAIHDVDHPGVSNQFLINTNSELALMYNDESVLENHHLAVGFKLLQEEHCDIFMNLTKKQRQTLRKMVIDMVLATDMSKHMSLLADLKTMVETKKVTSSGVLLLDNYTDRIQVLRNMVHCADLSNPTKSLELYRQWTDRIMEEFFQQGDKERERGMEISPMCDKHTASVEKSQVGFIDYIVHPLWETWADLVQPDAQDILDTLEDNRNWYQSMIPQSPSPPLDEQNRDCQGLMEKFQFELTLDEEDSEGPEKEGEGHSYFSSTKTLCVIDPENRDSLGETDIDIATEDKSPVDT
Ubiquitin carboxyl-terminal hydrolase 1 (Homo sapiens), sequence (O94782 whole entry, looked up): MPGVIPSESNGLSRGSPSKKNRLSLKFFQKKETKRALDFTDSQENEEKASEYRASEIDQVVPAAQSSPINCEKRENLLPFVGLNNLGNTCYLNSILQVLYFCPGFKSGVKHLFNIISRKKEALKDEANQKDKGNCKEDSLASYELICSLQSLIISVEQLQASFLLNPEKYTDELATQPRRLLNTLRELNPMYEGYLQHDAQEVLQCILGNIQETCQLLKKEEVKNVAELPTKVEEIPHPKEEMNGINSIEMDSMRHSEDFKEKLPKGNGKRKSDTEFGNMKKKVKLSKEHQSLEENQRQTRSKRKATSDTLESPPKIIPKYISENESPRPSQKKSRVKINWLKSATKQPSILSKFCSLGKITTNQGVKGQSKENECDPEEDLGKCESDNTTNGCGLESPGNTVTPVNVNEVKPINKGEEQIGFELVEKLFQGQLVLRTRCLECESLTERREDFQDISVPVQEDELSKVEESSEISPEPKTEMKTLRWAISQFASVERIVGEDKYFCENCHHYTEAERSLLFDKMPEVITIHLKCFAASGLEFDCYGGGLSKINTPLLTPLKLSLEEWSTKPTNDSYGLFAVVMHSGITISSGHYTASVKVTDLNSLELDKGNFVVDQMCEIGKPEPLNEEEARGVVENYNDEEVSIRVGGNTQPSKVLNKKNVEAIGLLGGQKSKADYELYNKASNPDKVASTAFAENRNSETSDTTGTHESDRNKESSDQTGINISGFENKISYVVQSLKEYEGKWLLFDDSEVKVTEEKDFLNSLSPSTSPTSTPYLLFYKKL
Cytochrome P450 1A2 (Homo sapiens), sequence (P05177 whole entry, looked up): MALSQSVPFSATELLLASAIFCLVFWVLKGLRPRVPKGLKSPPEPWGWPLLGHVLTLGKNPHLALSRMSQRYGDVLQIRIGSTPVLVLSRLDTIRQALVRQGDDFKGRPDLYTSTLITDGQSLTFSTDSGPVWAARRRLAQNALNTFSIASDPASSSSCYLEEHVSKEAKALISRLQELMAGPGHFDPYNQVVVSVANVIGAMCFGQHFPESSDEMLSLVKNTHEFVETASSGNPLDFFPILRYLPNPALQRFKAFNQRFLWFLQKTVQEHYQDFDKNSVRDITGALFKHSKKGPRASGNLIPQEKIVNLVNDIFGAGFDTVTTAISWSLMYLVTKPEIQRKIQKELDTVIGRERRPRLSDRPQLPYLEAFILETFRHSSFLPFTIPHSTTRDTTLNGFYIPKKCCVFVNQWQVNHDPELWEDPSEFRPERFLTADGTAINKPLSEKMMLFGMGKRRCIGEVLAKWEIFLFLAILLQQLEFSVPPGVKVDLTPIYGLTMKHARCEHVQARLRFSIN

For `COc1cccc(Cn2c(=O)c(-c3cccs3)nc3cnc(N(C)C)nc32)c1`, the Potency is > 11.4 µM (inactive) in [1], 15.8 µM (active) in assay [3], > 9.22 µM (inactive) in assay [6] and > 46 µM (inactive) in assay [7]. The figures for the activity change, negative = inhibition in assay [2], in assay [4] and in assay [11] were -9.34% (inactive), 23.2% (inactive) and 3.91% (inactive), respectively. Also, the activity, negative = inhibition in assay [5] is 11.2% (inactive). In assay [8], the compound was called inactive. The Potency result in assay [9], in assay [10], in assay [12], in [13], in assay [14] and in assay [15] was “inactive” in each case. In addition, the Potency entry in assay [16] is “inactive”. Also, the max response in [11] (setting [18]) amounted to 25.6%; in assay [11] (setting [19]), 27.3%.

For `FC(F)(F)c1ccccc1-c1cc(NCc2ccccc2)ncn1`, the Potency was > 11.4 µM (inactive) in [1]; 12.6 µM (active) in assay [3]; > 46 µM (inactive) in assay [6]; > 46 µM (inactive) in assay [7]; 10 µM (active) in assay [10]. In addition, the activity change, negative = inhibition was -15.2% (inactive) in [2], -0.248% (inactive) in [4] and 5.85% (inactive) in [11]. Besides, in [5], the activity, negative = inhibition was 4.93% (inactive). For the same compound, the outcome in assay [8] was inactive. Besides, the Potency entry in assay [17], in assay [12], in assay [13], in [14] and in assay [16] was “inactive” each time. Moreover, the max response is 14.8% in assay [11] (setting [18]) and 20.1% in [11] (setting [19]).

As to `Cc1noc(C)c1-c1cncnc1NCc1ccccc1`, the Potency was > 11.4 µM (inactive) in assay [1]; 25.1 µM (active) in [3]; > 46 µM (inactive) in assay [6]; > 46 µM (inactive) in assay [7]; 2 µM (active) in [17]. In addition, the activity change, negative = inhibition was -6.64% (inactive) in assay [2], 0.549% (inactive) in [4] and 6.38% (inactive) in assay [11]. For the same compound, the activity, negative = inhibition in assay [5] was -5.87% (inactive). Also, the compound was called inactive in assay [8]. The Potency entry in assay [9], in assay [10], in [12], in assay [13], in [14] and in assay [15] was “inactive” each time. The Potency entry in [16] was “inactive”. The values for the max response in assay [11] (setting [18]) and in assay [11] (setting [19]) were 0.495% and 15.9%, respectively.

As to `Cc1ccccc1-c1cc(N(C)C)ncn1`, the Potency was > 11.4 µM (inactive) in [1]; 2 µM (active) in assay [3]; > 46 µM (inactive) in [6]; > 46 µM (inactive) in [7]; 15.8 µM (active) in assay [10]. The activity change, negative = inhibition was -2.87% (inactive) in [2], -0.723% (inactive) in assay [4] and 6.31% (inactive) in [11]. For the same compound, in [5], the activity, negative = inhibition was 7.1% (inactive). Also, the outcome in assay [8] was inactive. The Potency result in assay [9], in assay [17], in assay [12], in [13], in assay [14] and in assay [15] was “inactive” each time. In [16], the Potency result was “inactive”. Besides, the results for the max response in [11] (setting [18]) and in assay [11] (setting [19]) were 20.2% and 26.4%, respectively.

For the compound `CN(C)c1ccc(-c2cc(Nc3ccc(F)cc3)ncn2)cc1`, the Potency in assay [1] was > 11.4 µM (inactive); in [3] it was 0.398 µM (active); in assay [6] it was > 46 µM (inactive); in [7] it was > 46 µM (inactive); in [12], 11.2 µM (active); in [13] it was 14.1 µM (active). Besides, the activity change, negative = inhibition is -18.2% (inactive) in [2], -8.8% (inactive) in assay [4] and 8.67% (inactive) in assay [11]. The activity, negative = inhibition in assay [5] was -12% (inactive). Also, the outcome in [8] was inactive. The Potency entry in assay [9], in assay [10], in [14] and in assay [16] was “inactive” throughout. Moreover, the values for the max response in assay [11] (setting [18]) and in assay [11] (setting [19]) were -11.3% and -0.85%, respectively.
